High-throughput results: PubChem, National Center for Advancing Translational Sciences (NCATS)
Shown is part of a subset that was picked to be rich in hits.
IMPase Li cell = qHTS Assay for Identifying the Cell-Membrane Permeable IMPase Inhibitors: Potentiation with Lithium. AID 1457, 2008. CHO-M1 cells, IP1 TR-FRET (IP-One), carbachol + lithium. hit rate 0.35% among 210,000. Potency, µM (highest dose often 59.4 µM), without a hit: at the highest dose activity, negative = IMPase inhibition, most hits filed as inhibitors;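 also: IP1 builds up when IMPase is blocked and the TR-FRET signal falls; plate controls were basal vehicle for no effect and high inhibitor control for full effect; nearly all actives have a fitted effect of over 50% in size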
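Readout is a homogeneous TR-FRET IP1 immunoassay (Ex 320, Em 665 and 620), where raised cytosolic IP1 lowers signal. Cells were CHO-M1 treated 30 min at 37C with test compounds plus a little lithium; AC50 values came from Hill-equation fitting.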
MBNL1-CUG inh = qHTS Assay for Inhibitors of MBNL1-poly(CUG) RNA binding; hit rate 0.036% among 280,000; TR-FRET MBNL1-His/biotin-(CUG)12 binding, 665/545 ratio; Muscleblind-like protein 1 (Homo sapiens), Q9NR56; Potency, µM (titrated, usually from 57.5 µM), without a hit: at the top dose activity change, negative = inhibition, hits mostly inhibitors; AID 2675, 2010; active = well fitted inhibition curve with a large enough effect in the signal ratio, with a control signal flat, not every such curve was filed as active; inconclusive = small, poorly fitted or top-dose-only effect, or effect the other way, or a change in a side signal; inactive = no such curve, though single readings can be large or run the other way; the % refers to the signal ratio
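Compound titration spanned 92 nM–58 uM against the MBNL1-His/biotin-(CUG)12 complex. After 60 min at room temperature with 5 nM streptavidin-XL665 and 0.055 ng/ul terbium anti-His, ratiometric 665/545 nm emission (Ex 340 nm) normalized to controls.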
NPSR antagonist = qHTS Assay for Antagonists of the Neuropeptide S Receptor: cAMP Signal Transduction. Q6W5P4. CHO-NPSR cells, cAMP TR-FRET, antagonist mode. Potency, µM (series often up to 38.3 µM), without a hit: top-dose activity change, negative = inhibition, most hits filed as inhibitors. hit rate 1% among 220,000; also: nearly all actives have a fitted effect of over 50% in size
Tb PFK inh = qHTS Assay to Find Inhibitors of T. brucei phosphofructokinase. ATP-dependent 6-phosphofructokinase (Trypanosoma brucei brucei), O15648. T. brucei PFK, ADP-Glo luminescence. Potency, µM (titrated, usually from 57.5 µM), for inactives: at the highest dose activity, negative = inhibition, actives largely listed as inhibitors. hit rate 0.17% among 330,000. AID 485367, 2010;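 also: 0% = uninhibited 1x PFK enzyme wells and -100% = no-enzyme wells; nearly all actives have a fitted effect of over 60% in size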
Target sequence (O15648 whole entry, looked up): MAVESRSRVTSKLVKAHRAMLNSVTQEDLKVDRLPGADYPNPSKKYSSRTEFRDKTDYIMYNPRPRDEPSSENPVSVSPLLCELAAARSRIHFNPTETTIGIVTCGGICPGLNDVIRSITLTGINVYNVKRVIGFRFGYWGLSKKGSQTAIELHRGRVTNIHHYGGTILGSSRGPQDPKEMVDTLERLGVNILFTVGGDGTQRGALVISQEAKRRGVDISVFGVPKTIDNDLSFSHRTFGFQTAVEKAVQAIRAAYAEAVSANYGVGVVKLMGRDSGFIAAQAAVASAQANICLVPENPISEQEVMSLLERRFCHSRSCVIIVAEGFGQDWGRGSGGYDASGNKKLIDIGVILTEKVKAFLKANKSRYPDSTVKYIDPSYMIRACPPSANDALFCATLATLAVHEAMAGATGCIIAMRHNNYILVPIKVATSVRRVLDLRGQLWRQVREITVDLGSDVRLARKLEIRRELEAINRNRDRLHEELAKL
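Luminescent ADP detection (ADP-Glo, two-step: ATP depletion then ADP-to-ATP conversion for luciferase) reported PFK activity after 45 min room-temperature reaction of 1.25 nM enzyme with 0.5 mM F6P and 0.1 mM ATP at pH 8.0.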
RGS12 GoLoco inh = qHTS Assay for Inhibitors of RGS12 GoLoco Motif Activity (Red Fluorophore); hit rate 0.44% among 230,000; Guanine nucleotide-binding protein G(i) subunit alpha-1 (Homo sapiens), P63096; Potency, µM (doses to about 61.6 µM), for the others: at the highest dose activity, negative = inhibition, usual class: inhibitors; Gai1:RGS12 GoLoco peptide FP, rhodamine, 10 min; active = well fitted inhibition curve with a large enough effect, not every such curve was filed as active; inactive = no such curve, though single readings can be large or run the other way; also: nearly all actives have a fitted effect of over 30% in size
Numbers without * were called inactive; [ ] = remark or other dose. Unless noted, calls follow the shape of the dose curve; as a rule, active = well fitted curve in the direction sought with a large enough effect; inconclusive = small, poorly fitted or top-dose-only effect, or another doubt; inactive = no such curve, though single readings can be large; an effect the other way counts as inactive or inconclusive. Unless noted, % is scaled to controls: 0 for no effect and ±100 for the full control effect; potency is read from the fitted curve at half-maximal effect.

What do the screens show for `C[C@@H]1OC(OC2CC[C@@]3(C)C(CC[C@@]4(C)C3CC=C3C5CC(C)(C)CC[C@]5(C(=O)OC5OCC(O)[C@@H](O)[C@@H]5OC5O[C@@H](C)[C@H](O[C@H]6OC(CO)C(O)C(O)C6O)C(O)C5O)C(O)C[C@@]34C)C2(C)C)C(O)C(O)[C@H]1OC1OCC(O)C(O)[C@H]1O` (stereo partly drawn)?
IMPase Li cell: 23%; RGS12 GoLoco inh: 5%

Results for CCCOc1ccc(/C(O)=C2/C(=O)C(=O)N(CCCn3ccnc3)C2c2cccnc2)cc1 (stereo not drawn) ?
MBNL1-CUG inh: 18%; NPSR antagonist: -6%; Tb PFK inh: -2%; RGS12 GoLoco inh: -3%

Results for CC1CC(OCC(O)C[N+]2(C)CCOCC2)CC(C)(C)C1 (stereo not drawn) ?
IMPase Li cell: 15%; MBNL1-CUG inh: 3%; NPSR antagonist: 16%; Tb PFK inh: 0%; RGS12 GoLoco inh: 2.2µM*

What do the screens show for `Cn1c(SCC(=O)N2CCCC2)nnc1-c1ccc(S(=O)(=O)N2CCCC2)cc1`?
IMPase Li cell: 11%[38.3 µM]; MBNL1-CUG inh: 1%; NPSR antagonist: -6%[46.1 µM]; Tb PFK inh: -3%; RGS12 GoLoco inh: 12%

How did COc1ccc(C(=O)NNC(=O)c2ccccn2)cc1 do in these assays?
IMPase Li cell: 3%; MBNL1-CUG inh: -25%; NPSR antagonist: 20%; Tb PFK inh: 15µM*; RGS12 GoLoco inh: -5%

Results for CCOc1ccc(NC(=O)Cc2ccc(S(=O)(=O)N3CCOCC3)s2)cc1OCC ?
MBNL1-CUG inh: 9%; Tb PFK inh: -9%

Results for O=C(C1CC(=O)N(c2ccccc2F)C1)N1CCOCC1 (stereo not drawn) ?
Tb PFK inh: -2%

What do the screens show for `COC(=O)c1ccc(Cn2c(C)cc(C)[n+]2C)o1`?
IMPase Li cell: 40%[38.3 µM]; MBNL1-CUG inh: 8%; NPSR antagonist: -2%[46.1 µM]; Tb PFK inh: -4%; RGS12 GoLoco inh: 18µM*

Results for CCOc1ccc(C2C(C(=O)c3ccco3)=C(O)C(=O)N2CCCn2ccnc2)cc1OC (stereo not drawn) ?
MBNL1-CUG inh: 23%; Tb PFK inh: 0%

How did O=C(c1cc(=O)[nH]c2ccccc12)N(Cc1nnc(-c2ccccc2Cl)o1)C1CC1 do in these assays?
Tb PFK inh: 21%

Results for Cc1nonc1NC(=O)CSc1nc(C2CCCCC2)nc2ccccc12 ?
IMPase Li cell: 6%[38.3 µM]; MBNL1-CUG inh: 32%; NPSR antagonist: inconclusive; Tb PFK inh: -6%; RGS12 GoLoco inh: -10%

How did COc1cccc(Cn2nnc(C(=O)Nc3cc(C)ccc3OC)c2N)c1 do in these assays?
IMPase Li cell: 25µM*; MBNL1-CUG inh: -15%; NPSR antagonist: -26%[46.1 µM]; Tb PFK inh: 2%; RGS12 GoLoco inh: 27%

How did CCOc1cccc(C2C(C(=O)c3ccc(C)o3)=C(O)C(=O)N2Cc2ccncc2)c1 (stereo not drawn) do in these assays?
IMPase Li cell: 10µM*; MBNL1-CUG inh: 48%; NPSR antagonist: 11%[46.1 µM]; Tb PFK inh: 9%; RGS12 GoLoco inh: 1%

What do the screens show for `C=CCn1c(=NC(=O)c2sc3ccccc3c2Cl)sc2cc(S(N)(=O)=O)ccc21`?
IMPase Li cell: 10µM*; MBNL1-CUG inh: inconclusive; NPSR antagonist: inconclusive; Tb PFK inh: -3%; RGS12 GoLoco inh: 23%

How did Cc1ccc(-c2nnc(SCC(=O)N3CCN(c4ccccc4)CC3)o2)cc1 do in these assays?
IMPase Li cell: 11µM*; MBNL1-CUG inh: -1%; NPSR antagonist: -9%[7.67 µM]; Tb PFK inh: 2%; RGS12 GoLoco inh: -2%
